Assay outcomes deposited in PubChem by National Center for Advancing Translational Sciences (NCATS).
This excerpt belongs to a sample that is enriched for hits.
TDP-43 tox inh = TDP-43 toxicity inhibition in yeast; 45,000 tested, 0.45% active; yeast TDP-43 toxicity rescue, BacTiter-Glo growth, 24 h; Potency, µM (highest dose often 46.1 µM), hits mostly activators; active = well fitted activation curve with a large enough effect; note: 0% is about no effect; nearly all actives have a fitted effect of over 55% in size
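TDP-43-expressing yeast, pregrown in raffinose, seeded at OD600 0.02 in galactose medium with compound for 24 hr at 30 deg C. Growth read by BacTiter-Glo luminescence, so rescue of toxicity appears as activation.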
* = called active by the depositor; i = inactive. Potency is the fitted concentration of half-maximal effect.

SMILES	TDP-43 tox inh
N#Cc1ccc(/C=N/NC(=O)c2cccc(S(=O)(=O)N3CCOCC3)c2)cc1	i
CC(=O)N1c2ccc3ccccc3c2C(C)CC12CCCCC2 (stereo not given)	14.1µM*
Cc1ccc(CNC(=O)Cn2c(=O)n(-c3ccccc3)c(=O)c3sccc32)cc1	i
COCCNC(=S)N/N=C(\C)c1ccc(OC)cc1	i
Cc1ccc(C(=O)NC2CCN(CC(=O)NC3CCC(C)CC3)CC2)cc1 (stereo not given)	i
CCn1c(SCC(=O)Nc2c(C)n(C)n(-c3ccccc3)c2=O)nc2c1c(=O)n(C)c(=O)n2C	i
O=C(c1cccc([N+](=O)[O-])c1)c1ccc2c(c1)OCCOCCOCCO2	i
O=C(Nc1nc2ccc3ccccc3c2s1)c1ccc(N2CCCCC2)c([N+](=O)[O-])c1	i
O=C1CC(N2CCN(c3cccc(C(F)(F)F)c3)CC2)C(=O)N1c1ccccc1F (stereo not given)	15.8µM*
COc1cc(-c2nc3sccn3c2Nc2cccc(C)c2)ccc1O	i
COc1cc(/C=C2\C(=O)ON=C2c2ccccc2)cc(OC)c1OC	11.2µM*
COc1ccc(C(C)(O)c2nc(-c3ccc4c(c3)OCO4)cs2)cc1 (stereo not given)	12.6µM*
COc1ccccc1-c1nc2cc3ccccc3cc2nc1-c1ccccc1OC	i
COc1ccc(C(C)C)cc1S(=O)(=O)N1CCC(C(=O)NCC2CCCO2)CC1 (stereo not given)	i
CCCSc1ncc(Cl)c(C(=O)Nc2scc(-c3ccc(C)cc3)c2C(=O)OCC)n1	i
CN1CCN(c2ccc([N+](=O)[O-])cc2C(=O)c2ccccc2)CC1	i
O=c1c2sccc2n(Cc2cc(=O)n3cc(Cl)ccc3n2)c(=O)n1-c1ccccc1	i
CNC(=O)c1cc(S(=O)(=O)Nc2ccc(C)cc2C)ccc1C	i
CC(=O)c1ccc(S(=O)(=O)Oc2ccc(C(=O)O)cc2Cl)cc1	i
CN(C)c1ccc(C(=O)N2CCCC2)cc1	i
CN(Cc1ccc(F)cc1)C(=O)COc1ccccc1-c1ccccc1	25.1µM*
O=C(Cc1ccccc1)NNC(=S)NC(=O)c1cccnc1	i
Cc1cc(NC(=O)CSc2nc3ccccc3cc2C#N)no1	i
O=C(/C=C/c1cccc([N+](=O)[O-])c1)NCCc1ccc(F)cc1	i
CCc1nnc(NS(=O)(=O)c2ccc(N=CC3=C(O)CC(C)(C)CC3=O)cc2)s1	i
SMILES	TDP-43 tox inh
COc1ccccc1CC(=O)Nc1nc(-c2ccc(F)c(F)c2)cs1	12.6µM*
Cc1ccc(C(C)(C)C)cc1S(=O)(=O)Nc1cccc(S(=O)(=O)NC2=NCCC2)c1	i
CCOC(=O)C1CCN(C(=O)CNC(=O)c2nn(-c3ccc(OC)c(OC)c3)c(=O)c3ccccc23)CC1	i
CCOc1ccc(NC(=O)Cn2c(=O)n(CC(=O)NCCc3ccccc3)c(=O)c3sccc32)cc1	i
O=[N+]([O-])c1ccc(Oc2ccc(/C=N/O)cc2)nc1	i
COc1ccc(C(C)(O)c2nc(-c3csc4ccccc34)cs2)cc1 (stereo not given)	17.8µM*
O=C(Nc1noc2ccccc12)c1c(F)cccc1F	i
Cc1ccc(OCC(=O)O/N=C(\N)c2cccc([N+](=O)[O-])c2)cc1C	i
COc1ccccc1-c1cn(C(C)(C)C)nc1C	11.2µM*
Cc1ccc(C(=O)c2cc([N+](=O)[O-])ccc2N2CCOCC2)cc1C	22.4µM*
CN(C)c1nc(Oc2ccc(/C=N/O)cc2)nc(N(C)C)n1	11.2µM*
O=[N+]([O-])c1cccc(OCC(O)CN2CCN(S(=O)(=O)c3cc(Cl)ccc3Cl)CC2)c1 (stereo not given)	i
COc1ccc(-n2nc(C(=O)NCC(=O)N3CCN(Cc4ccccc4)CC3)c3ccccc3c2=O)cc1OC	i
COC(=O)CSc1nc(C)cc(C)c1C#N	i
CCCN(CC1CC1)C(=S)Nc1ccccc1F	i
COCCNC(=S)N/N=C(\C)c1cccc(C(F)(F)F)c1	i
CC(=O)c1ccc(N(CC(=O)Nc2cc(C)on2)S(=O)(=O)c2ccc(C)cc2)cc1	i
CC1CCN(C(=O)Cn2c(=O)n(CCCCCC(=O)NCc3ccccc3Cl)c(=O)c3sccc32)CC1	i
CCOc1ccccc1NC(=O)c1ccccc1-c1ccccc1	i
CCOc1ccc(S(=O)(=O)NCCC(=O)Nc2nnc(C)s2)cc1	i
COc1cccc(C(N)c2nc(-c3cc(F)cc(F)c3)cs2)c1 (stereo not given)	i
Cc1cc(C)c(NS(=O)(=O)c2ccc3c(c2)NC(=O)CC(=O)N3)c(C)c1	i
COc1cccc(N2CCN(C(=O)Nc3ccccc3Cl)CC2)c1	i
Cc1ccc(NC(=S)N2CCN(C(=O)c3ccccc3)CC2)c(C)c1	i
C/C(=N\Nc1cccc(C(=O)O)c1)c1ccc(Cl)s1	i
SMILES	TDP-43 tox inh
Cc1ccc(C)c(S(=O)(=O)NCCCc2ccccc2)c1	i
Cc1cc2c(c(SCC(=O)NCc3ccccc3Cl)n1)C(=O)OC2	i
CC1=C(C(=O)N2CCN(c3cccc(C)c3C)CC2)C2(CCCCC2)OC1=O	i
CCOc1ccccc1C(=O)N(Cc1ccc(N(C)C)cc1)Cc1ccco1	i
COc1ccc(-n2c(=O)c3ccccc3n(CC(=O)NCC3CCCO3)c2=O)cc1 (stereo not given)	i
O=C(CN1CCN(S(=O)(=O)N2CCCCCC2)CC1)Nc1ccc(Br)cc1	i
O=C(/C=C/c1cccc([N+](=O)[O-])c1)NCCSCc1cccc(Cl)c1	12.6µM*
CC(=O)Nc1ccc(CNc2nc3cc(-c4cccc(C(F)(F)F)c4)sc3c(=O)n2C)cc1	i
O=c1oc2c(CN3CCN(CCO)CC3)c(O)ccc2cc1-c1ccccn1	i
CCCCN(CCCC)CC(O)COc1ccc(Br)cc1 (stereo not given)	i
CC(=O)OC[C@H]1COc2ccc3ccccc3c2[C@H]1N(C)C(C)=O	i
COc1cccc(C(C)(O)c2nc(-c3cncnc3)cs2)c1 (stereo not given)	i
CCCCSc1nc(C)c(C(C)=O)cc1C#N	6.31µM*
COCCN=c1scc(-c2cc(OC)ccc2OC)n1/N=C/c1c[nH]c2ccccc12	20µM*
Cc1ccc2nc(-c3ccccc3F)c(Nc3ccc(Cl)cc3)n2c1	i
C=CCSc1nc(C)cc2c1C(=O)OC2	10µM*
CCCCC(=O)N(C)c1c(C)nc2ccc(C(=O)N3CCN(S(=O)(=O)CC)CC3)cn12	i
CCOc1cc(/C=C2/C(=O)ON=C2C)ccc1OCc1ccccc1	i
C/C(=N\Nc1ccc(C(=O)O)cc1)c1ccc2c(c1)Nc1ccccc1S2	11.2µM*
COc1ccc(CC(=O)Nc2nc(-c3ccc(OC)c(OC)c3)cs2)cc1OC	i
O=C1CC(N2CCSCC2)C(=O)N1c1ccccc1 (stereo not given)	i
COc1ccccc1CN(C)C(=O)COC(=O)c1c(C)noc1C	i
COc1cc(OC)cc(C(=O)N[C@H](C(=O)Nc2nc(-c3ccc(F)c(F)c3)cs2)C(C)C)c1	i
Cc1ccc(/C=C/C(=O)OCn2nnc3ccccc3c2=O)o1	14.1µM*
CCOc1ccc(-c2cc(C(=O)NCc3cc(C(F)(F)F)cc(C(F)(F)F)c3)[nH]n2)c(C)c1	i
Cc1ccc(CSc2nnc(-c3ccco3)o2)cc1	12.6µM*
O=C(COC(=O)/C=C/c1ccccc1)NCCc1ccc(F)cc1	i
